In ChEMBL document CHEMBL1961873, “Compounds: GSK PKIS; Assays: Nanosyn kinase panel” (2012):

What was measured:
[1] = molecular target: Mitogen-activated protein kinase 3 (Homo sapiens) (UniProt P27361); conditions: at 1 µM;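 note: values are mean percent inhibition of MAPK3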
[2] = molecular target: SRSF protein kinase 3 (Homo sapiens) (UniProt Q9UPE1); conditions: at 0.1 µM
[3] = molecular target: SRSF protein kinase 3 (Homo sapiens) (UniProt Q9UPE1); conditions: at 1 µM
[4] = molecular target: Mitogen-activated protein kinase 14 (Homo sapiens) (UniProt Q16539); conditions: at 0.1 µM
Sequence of Mitogen-activated protein kinase 14 (Homo sapiens) (Q16539 whole entry): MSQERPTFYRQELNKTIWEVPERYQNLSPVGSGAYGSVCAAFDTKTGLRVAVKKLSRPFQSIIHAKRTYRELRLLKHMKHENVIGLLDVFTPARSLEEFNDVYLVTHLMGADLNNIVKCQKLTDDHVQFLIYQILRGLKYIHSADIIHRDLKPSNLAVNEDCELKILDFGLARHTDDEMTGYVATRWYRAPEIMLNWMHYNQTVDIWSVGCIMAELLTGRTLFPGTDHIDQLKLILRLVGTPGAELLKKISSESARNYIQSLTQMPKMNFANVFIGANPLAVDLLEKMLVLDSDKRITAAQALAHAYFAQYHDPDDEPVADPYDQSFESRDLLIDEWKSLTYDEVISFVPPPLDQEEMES

[5] = molecular target: Mitogen-activated protein kinase 14 (Homo sapiens) (UniProt Q16539); conditions: at 1 µM
[6] = molecular target: Mitogen-activated protein kinase 11 (Homo sapiens) (UniProt Q15759); conditions: at 0.1 µM
Sequence of Mitogen-activated protein kinase 11 (Homo sapiens) (Q15759 whole entry): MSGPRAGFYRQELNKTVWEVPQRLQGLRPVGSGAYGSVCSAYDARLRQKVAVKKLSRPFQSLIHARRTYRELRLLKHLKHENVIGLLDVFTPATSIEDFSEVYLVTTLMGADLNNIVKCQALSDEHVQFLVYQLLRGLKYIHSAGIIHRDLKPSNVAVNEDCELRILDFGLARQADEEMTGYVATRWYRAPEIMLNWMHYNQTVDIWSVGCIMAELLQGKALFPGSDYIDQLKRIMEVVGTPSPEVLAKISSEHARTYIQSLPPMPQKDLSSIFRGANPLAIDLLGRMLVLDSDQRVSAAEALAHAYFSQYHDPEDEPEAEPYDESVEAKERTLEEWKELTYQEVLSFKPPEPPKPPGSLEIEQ

[7] = molecular target: Mitogen-activated protein kinase 11 (Homo sapiens) (UniProt Q15759); conditions: at 1 µM
[8] = molecular target: T1, Mitogen-activated protein kinase 13 (Homo sapiens) (UniProt O15264); conditions: at 0.1 µM
T1 sequence (whole entry): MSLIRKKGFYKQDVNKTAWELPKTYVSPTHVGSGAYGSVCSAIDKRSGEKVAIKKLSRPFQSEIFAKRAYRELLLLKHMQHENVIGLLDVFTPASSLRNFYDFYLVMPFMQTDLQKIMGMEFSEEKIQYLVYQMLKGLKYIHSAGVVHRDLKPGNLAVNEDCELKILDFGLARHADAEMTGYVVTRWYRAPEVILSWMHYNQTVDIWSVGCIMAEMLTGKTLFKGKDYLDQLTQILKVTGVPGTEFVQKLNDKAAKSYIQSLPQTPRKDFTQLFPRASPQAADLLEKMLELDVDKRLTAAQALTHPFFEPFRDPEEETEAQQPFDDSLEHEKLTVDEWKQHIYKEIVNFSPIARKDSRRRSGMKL

[9] = molecular target: T1, Mitogen-activated protein kinase 13 (Homo sapiens); conditions: at 1 µM
[10] = molecular target: T2, Mitogen-activated protein kinase 12 (Homo sapiens) (UniProt P53778); conditions: at 0.1 µM
T2 sequence (whole entry): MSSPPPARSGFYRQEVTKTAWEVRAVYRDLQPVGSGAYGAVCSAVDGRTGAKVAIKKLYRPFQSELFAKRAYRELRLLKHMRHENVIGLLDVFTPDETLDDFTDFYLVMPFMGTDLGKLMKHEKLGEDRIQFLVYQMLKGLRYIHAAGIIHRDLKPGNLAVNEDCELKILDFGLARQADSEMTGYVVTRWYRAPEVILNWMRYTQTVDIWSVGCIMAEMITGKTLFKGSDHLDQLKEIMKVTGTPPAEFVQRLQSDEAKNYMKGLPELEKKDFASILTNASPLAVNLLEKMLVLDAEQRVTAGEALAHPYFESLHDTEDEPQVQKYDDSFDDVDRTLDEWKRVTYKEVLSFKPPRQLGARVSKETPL

[11] = molecular target: T2, Mitogen-activated protein kinase 12 (Homo sapiens); conditions: at 1 µM
[12] = molecular target: SRSF protein kinase 1 (Homo sapiens) (UniProt Q96SB4); conditions: at 0.1 µM
Sequence of SRSF protein kinase 1 (Homo sapiens) (Q96SB4 whole entry, canonical isoform): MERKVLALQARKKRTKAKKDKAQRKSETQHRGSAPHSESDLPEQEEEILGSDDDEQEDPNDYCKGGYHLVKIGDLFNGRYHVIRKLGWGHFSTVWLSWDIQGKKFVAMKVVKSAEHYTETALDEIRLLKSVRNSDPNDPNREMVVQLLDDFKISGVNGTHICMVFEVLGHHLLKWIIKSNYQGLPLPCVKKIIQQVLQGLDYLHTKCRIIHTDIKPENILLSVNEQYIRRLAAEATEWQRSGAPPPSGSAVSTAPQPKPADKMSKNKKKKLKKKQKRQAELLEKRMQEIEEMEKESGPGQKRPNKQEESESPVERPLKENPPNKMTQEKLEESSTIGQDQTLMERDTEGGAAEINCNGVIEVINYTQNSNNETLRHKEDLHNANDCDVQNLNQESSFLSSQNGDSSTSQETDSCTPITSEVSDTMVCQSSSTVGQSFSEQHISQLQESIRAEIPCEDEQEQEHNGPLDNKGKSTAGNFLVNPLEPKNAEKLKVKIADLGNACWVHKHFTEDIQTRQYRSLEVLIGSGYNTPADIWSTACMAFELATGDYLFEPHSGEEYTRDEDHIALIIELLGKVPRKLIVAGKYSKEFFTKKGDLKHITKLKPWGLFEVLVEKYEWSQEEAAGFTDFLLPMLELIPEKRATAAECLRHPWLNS

[13] = molecular target: SRSF protein kinase 1 (Homo sapiens) (UniProt Q96SB4); conditions: at 1 µM
[14] = molecular target: Phosphatidylinositol 4,5-bisphosphate 3-kinase catalytic subunit alpha isoform (Homo sapiens) (UniProt P42336); conditions: at 0.1 µM
Sequence of Phosphatidylinositol 4,5-bisphosphate 3-kinase catalytic subunit alpha isoform (Homo sapiens) (P42336 whole entry, canonical isoform): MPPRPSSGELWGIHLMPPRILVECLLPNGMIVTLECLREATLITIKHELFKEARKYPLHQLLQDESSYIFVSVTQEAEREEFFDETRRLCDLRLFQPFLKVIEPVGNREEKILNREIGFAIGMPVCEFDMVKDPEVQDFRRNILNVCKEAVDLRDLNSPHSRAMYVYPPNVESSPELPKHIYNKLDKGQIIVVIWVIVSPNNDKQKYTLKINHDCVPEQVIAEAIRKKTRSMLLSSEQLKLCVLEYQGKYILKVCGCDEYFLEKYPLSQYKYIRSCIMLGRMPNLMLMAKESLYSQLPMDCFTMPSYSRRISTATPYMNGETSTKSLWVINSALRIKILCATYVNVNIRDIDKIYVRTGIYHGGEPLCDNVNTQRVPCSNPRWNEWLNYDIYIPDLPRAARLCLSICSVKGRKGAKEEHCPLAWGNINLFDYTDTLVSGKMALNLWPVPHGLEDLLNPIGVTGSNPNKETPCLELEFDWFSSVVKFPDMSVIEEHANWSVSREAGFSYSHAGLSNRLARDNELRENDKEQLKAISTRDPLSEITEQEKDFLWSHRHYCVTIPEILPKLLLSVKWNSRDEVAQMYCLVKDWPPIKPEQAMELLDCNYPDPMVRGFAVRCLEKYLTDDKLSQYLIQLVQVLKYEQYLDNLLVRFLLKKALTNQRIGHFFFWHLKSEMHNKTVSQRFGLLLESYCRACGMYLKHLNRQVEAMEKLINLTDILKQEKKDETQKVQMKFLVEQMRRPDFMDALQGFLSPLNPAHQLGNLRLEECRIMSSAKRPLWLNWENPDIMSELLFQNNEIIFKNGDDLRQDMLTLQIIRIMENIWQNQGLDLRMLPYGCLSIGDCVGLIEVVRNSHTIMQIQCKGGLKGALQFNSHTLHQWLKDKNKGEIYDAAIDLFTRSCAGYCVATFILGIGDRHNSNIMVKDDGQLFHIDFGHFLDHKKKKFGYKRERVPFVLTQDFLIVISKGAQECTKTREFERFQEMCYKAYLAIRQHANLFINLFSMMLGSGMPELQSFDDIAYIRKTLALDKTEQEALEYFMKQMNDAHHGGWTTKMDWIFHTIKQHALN

[15] = molecular target: Phosphatidylinositol 4,5-bisphosphate 3-kinase catalytic subunit alpha isoform (Homo sapiens) (UniProt P42336); conditions: at 1 µM
[16] = molecular target: T3, Phosphatidylinositol 4,5-bisphosphate 3-kinase catalytic subunit delta isoform (Homo sapiens) (UniProt O00329); conditions: at 0.1 µM
T3 sequence (whole entry): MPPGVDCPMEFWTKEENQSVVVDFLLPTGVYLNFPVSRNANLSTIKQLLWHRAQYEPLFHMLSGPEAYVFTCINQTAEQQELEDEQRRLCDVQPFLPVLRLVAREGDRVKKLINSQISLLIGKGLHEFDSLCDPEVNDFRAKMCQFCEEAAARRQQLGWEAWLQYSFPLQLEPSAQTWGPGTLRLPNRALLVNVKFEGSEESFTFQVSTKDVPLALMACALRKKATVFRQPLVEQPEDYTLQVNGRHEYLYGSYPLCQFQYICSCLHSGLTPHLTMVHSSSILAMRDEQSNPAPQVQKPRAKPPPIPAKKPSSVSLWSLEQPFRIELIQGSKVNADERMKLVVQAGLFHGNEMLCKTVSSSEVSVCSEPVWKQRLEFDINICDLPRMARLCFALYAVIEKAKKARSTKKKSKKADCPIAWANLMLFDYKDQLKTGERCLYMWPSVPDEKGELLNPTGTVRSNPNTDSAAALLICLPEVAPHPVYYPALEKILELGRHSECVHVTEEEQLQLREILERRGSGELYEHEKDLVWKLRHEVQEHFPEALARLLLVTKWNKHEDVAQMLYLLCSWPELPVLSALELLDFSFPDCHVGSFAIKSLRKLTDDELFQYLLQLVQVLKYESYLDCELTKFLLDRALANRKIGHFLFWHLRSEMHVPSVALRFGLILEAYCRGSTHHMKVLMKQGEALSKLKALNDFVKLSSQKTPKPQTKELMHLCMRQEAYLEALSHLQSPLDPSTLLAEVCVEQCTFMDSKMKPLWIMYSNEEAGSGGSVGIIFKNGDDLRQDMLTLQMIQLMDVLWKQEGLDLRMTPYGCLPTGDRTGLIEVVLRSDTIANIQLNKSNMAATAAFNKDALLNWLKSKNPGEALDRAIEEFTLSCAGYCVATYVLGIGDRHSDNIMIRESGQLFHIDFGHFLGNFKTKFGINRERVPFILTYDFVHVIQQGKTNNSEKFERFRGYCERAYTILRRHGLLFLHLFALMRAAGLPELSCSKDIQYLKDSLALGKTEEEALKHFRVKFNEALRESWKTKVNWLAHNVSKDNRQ

[17] = molecular target: T3, Phosphatidylinositol 4,5-bisphosphate 3-kinase catalytic subunit delta isoform (Homo sapiens); conditions: at 1 µM
[18] = molecular target: Phosphatidylinositol 4-kinase beta (Homo sapiens) (UniProt Q9UBF8); conditions: at 0.1 µM
Sequence of Phosphatidylinositol 4-kinase beta (Homo sapiens) (Q9UBF8 2-816 limits assumed): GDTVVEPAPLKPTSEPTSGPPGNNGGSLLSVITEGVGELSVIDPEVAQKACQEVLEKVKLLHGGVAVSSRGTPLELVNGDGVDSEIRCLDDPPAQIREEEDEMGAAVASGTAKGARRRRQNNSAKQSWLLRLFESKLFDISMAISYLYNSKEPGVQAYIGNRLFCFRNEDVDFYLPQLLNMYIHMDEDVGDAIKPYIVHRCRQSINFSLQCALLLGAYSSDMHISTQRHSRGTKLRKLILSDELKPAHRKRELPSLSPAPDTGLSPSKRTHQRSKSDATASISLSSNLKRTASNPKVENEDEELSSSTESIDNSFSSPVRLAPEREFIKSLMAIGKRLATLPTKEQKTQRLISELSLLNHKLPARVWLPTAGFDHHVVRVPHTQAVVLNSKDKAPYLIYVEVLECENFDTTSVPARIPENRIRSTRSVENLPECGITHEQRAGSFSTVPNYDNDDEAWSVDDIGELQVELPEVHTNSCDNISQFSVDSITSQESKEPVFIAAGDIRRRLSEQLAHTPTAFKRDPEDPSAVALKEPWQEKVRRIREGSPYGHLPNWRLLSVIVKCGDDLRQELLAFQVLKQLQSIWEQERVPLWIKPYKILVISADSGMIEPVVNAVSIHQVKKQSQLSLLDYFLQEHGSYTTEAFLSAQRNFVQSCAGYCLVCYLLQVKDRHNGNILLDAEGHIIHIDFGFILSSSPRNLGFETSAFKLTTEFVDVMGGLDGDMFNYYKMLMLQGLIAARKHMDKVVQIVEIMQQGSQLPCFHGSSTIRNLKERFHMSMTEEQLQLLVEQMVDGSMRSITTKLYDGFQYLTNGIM

[19] = molecular target: Phosphatidylinositol 4-kinase beta (Homo sapiens) (UniProt Q9UBF8); conditions: at 1 µM
[20] = molecular target: Sphingosine kinase 1 (Homo sapiens) (UniProt Q9NYA1); conditions: at 0.1 µM;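 note: mean percent inhibition of SPHK1 activity, measured within the GSK PKIS screening panel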
Sequence of Sphingosine kinase 1 (Homo sapiens) (Q9NYA1 whole entry): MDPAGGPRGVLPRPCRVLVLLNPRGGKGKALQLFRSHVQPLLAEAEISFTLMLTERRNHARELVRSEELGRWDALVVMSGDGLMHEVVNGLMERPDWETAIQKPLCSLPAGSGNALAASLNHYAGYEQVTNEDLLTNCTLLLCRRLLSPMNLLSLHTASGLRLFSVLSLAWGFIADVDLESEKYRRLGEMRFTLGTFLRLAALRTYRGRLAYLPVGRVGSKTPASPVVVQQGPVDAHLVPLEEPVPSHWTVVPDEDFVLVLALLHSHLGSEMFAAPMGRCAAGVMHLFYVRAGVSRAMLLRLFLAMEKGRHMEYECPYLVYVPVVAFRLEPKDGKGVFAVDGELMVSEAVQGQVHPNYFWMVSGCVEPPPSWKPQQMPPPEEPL

Sequence of Mitogen-activated protein kinase 3 (Homo sapiens) (P27361 whole entry): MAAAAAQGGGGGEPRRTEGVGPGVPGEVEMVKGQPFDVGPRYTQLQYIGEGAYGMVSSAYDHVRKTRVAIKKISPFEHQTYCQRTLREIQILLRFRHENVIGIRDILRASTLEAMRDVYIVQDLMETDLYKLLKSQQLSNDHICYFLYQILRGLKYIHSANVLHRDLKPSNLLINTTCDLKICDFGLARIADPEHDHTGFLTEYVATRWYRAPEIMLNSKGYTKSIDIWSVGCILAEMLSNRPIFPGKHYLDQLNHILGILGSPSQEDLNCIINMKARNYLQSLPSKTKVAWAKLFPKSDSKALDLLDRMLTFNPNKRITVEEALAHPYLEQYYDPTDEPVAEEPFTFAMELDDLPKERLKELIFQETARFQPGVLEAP
Sequence of SRSF protein kinase 3 (Homo sapiens) (Q9UPE1 whole entry): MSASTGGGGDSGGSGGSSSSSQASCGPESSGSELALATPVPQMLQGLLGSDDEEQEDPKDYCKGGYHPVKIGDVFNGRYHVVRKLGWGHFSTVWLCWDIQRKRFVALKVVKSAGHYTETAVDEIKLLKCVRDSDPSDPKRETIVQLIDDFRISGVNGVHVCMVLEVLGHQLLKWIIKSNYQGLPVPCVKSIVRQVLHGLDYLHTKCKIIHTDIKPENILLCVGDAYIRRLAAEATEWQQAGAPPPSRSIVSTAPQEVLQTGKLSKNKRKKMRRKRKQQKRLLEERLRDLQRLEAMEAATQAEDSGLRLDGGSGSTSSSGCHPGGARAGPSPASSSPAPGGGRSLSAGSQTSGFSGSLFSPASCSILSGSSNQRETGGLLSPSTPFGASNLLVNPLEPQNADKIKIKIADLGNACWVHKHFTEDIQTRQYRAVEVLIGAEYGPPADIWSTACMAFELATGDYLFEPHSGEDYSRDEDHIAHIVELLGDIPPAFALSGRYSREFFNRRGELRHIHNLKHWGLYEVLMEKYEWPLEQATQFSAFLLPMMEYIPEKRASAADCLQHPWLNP

Row | SMILES | inhibition [1] [%] | inhibition [2] [%] | inhibition [3] [%] | inhibition [4] [%] | inhibition [5] [%] | inhibition [6] [%] | inhibition [7] [%] | inhibition [8] [%] | inhibition [9] [%] | inhibition [10] [%] | inhibition [11] [%] | inhibition [12] [%] | inhibition [13] [%] | inhibition [14] [%] | inhibition [15] [%] | inhibition [16] [%] | inhibition [17] [%] | inhibition [18] [%] | inhibition [19] [%] | inhibition [20] [%]
1 | Clc1ccc(CNc2nccc(-c3cnn4ncccc34)n2)cc1 | 1.44 | -0.1 | -3.75 | 2.58 | 7.97 | 1.06 | 6.53 | -0.19 | 2.4 | 0.66 | 1.18 | 0.9 | 1.1 | -1.31 | 0.56 | -0.61 | 1.79 | 2.18 | 1.28 | -0.17
2 | NCc1ccc(-n2c(-c3nonc3N)nc3cnccc32)cc1 | 5.64 | -0.85 | -1.47 | 4.72 | 10 | 5.07 | 11 | 2.2 | 7.37 | 3.52 | 3.74 | -2.56 | -1.45 | 4.81 | 4.8 | 3.69 | 6.07 |  | 5.38 | 1.89
3 | Cc1nnc(-c2ccc(C)c(-c3ccc(C(=O)NCc4ccc(Cl)cc4)cc3)c2)o1 | 3.65 | -1.7 | -0.7 | 9.97 | 54.2 | 6.73 | 27.7 | 1.96 | 3.99 | 1.42 | 3.42 | -1.29 | -1.82 | 3.66 | 2.48 | 2.02 | 3.9 |  | -0.13 | 0.23
4 | COc1cccc(-n2cnc3c(N/N=C/c4ccncc4)ncnc32)c1 | 2.27 | -0.93 | 0.28 | 2.63 | -0.98 | 1.35 | 0.89 | -0.64 | -2.04 | -1.4 | -1.27 | 1.41 | 4.2 | -0.19 | -3.79 | -1.29 | -2.3 | 5.84 | -1.85 | -0.37
5 | COc1cc2ncn(-c3cc(OCc4cccs4)c(C(N)=O)s3)c2cc1OC | 4.45 | 0.87 |  | 16.9 | 12.3 | 3.88 | 5.4 | 0.78 | 1.21 | 2 | 1.93 | 1.92 | 7.84 | 2.89 | 8.89 | 2.03 | 12.9 | 4.6 | -3.17 | 0.03
6 | O=C1Nc2ccccc2/C1=C/Nc1ccc(-n2cncn2)cc1 | 6.36 | -3.04 | -0.36 | 2.12 | 6.86 | 5.3 | 8.05 | 2.33 | 5.56 | 2.03 | 3.66 | -1.28 | 1.26 | 3.26 | 3.95 | 1.81 | 2.88 |  | -9.88 | 1.74
7 | C[C@@H](Oc1cc(-n2cnc3ccc(OCC4CCN(C)CC4)cc32)sc1C(N)=O)c1ccccc1Cl | 7.74 | 0.89 | 0.11 | 5.8 | 6.58 | 3.71 | 5.93 | 5.74 | 6.23 | 3.48 | 6.25 | -2.59 | -1.67 | 8.19 | 27.3 | 15.6 | 74.6 | -6.34 |  | 1.45
